“And” between values parts separate entries of the source, which are not always exact repeats. Equal entries are not always repeated. Records with an inconclusive call do not appear. The source holds several records for some structures; these can differ, active in one and inactive in another. The source made the active and inactive calls. How the source made its calls, unless noted: active means hit-call score of the fitted dose curve at least 0.9, where 1 is the maximum; inconclusive means response in the unintended direction; inactive means score below 0.9.
Tests used:
[1] = tested on: Sodium/Iodide Symporter (NIS), SLC5A5 (gene 6528); assay: CPHEA_Stoker_NIS_Inhibition_RAIU: CPHEA's Radioactive Iodide Uptake (RAIU) Assay for Sodium/Iodide Symporter (NIS) Inhibition, Stoker and Laws Labs (AID 2283841)
In short: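 Iodide uptake read as CPM of intracellular 125I (final 329 pM) after 2 h room-temperature exposure in HEPES-buffered HBSS, pH 7.4. Human NIS-expressing HEK293T cells; six concentrations 0.001–100 uM, 0.5% DMSO, normalised to DMSO wells.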

[2] = CPHEA_Stoker_NIS_Cytotoxicity: Cytotoxicity Assessment for CPHEA's Radioactive Iodide Uptake (RAIU) Assay for Sodium/Iodide Symporter (NIS) Inhibition, Stoker and Laws Labs (AID 2283897)
In short: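 CellTiter-Glo ATP luminescence gauged viability in HEK293T cells expressing human NIS after 2 h chemical exposure. Concentrations ran 0.001–100 uM in 0.5% DMSO; DMSO served as baseline for the loss-of-signal fit.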

[3] = molecular target: zebrafish Thyroid Hormone Receptor alpha (TRa), thraa (gene 30670) (UniProt Q98867); assay: ATG_zfTRa_XSP2: Attagene TRANS-FACTORIAL Multi-Species (XSP1) HepG2 Assay for zebrafish Thyroid Hormone Receptor alpha (TRa) (AID 2283832);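 further: actives raise zebrafish TRa-Gal4 reporter transcript above DMSO baseline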
Sequence of zebrafish Thyroid Hormone Receptor alpha (TRa), thraa (gene 30670) (Q98867 whole entry, looked up, the tested form may be a part): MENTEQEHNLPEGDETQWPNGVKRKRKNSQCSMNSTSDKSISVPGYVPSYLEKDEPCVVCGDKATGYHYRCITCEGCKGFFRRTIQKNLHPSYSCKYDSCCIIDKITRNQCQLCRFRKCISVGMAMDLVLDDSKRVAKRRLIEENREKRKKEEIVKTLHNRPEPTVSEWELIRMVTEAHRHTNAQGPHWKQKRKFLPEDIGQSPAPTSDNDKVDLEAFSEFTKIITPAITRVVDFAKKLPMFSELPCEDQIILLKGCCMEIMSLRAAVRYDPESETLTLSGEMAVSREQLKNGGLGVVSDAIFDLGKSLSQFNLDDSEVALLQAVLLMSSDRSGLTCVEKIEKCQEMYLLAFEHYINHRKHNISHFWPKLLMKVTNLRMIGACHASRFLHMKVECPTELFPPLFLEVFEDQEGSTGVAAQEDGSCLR
In short: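 HepG2, transient MRTU transfection, exogenous NR-Gal4 chimeras; 24 h dosing; mRNA readout via RT-PCR/CE fluorescence; positive direction vs DMSO.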

[4] = tested on: zebrafish Peroxisome Proliferator-activated Receptor gamma (PPARg), gene 557037; assay: ATG_zfPPARg_XSP2: Attagene TRANS-FACTORIAL Multi-Species (XSP2) HepG2 Assay for zebrafish Peroxisome Proliferator-activated Receptor gamma (PPARg) (AID 2283833);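 further: reporter mRNA from a zebrafish PPARg GAL4 chimera measured by RT-PCR and capillary electrophoresis; actives increase reporter signal over DMSO so AC50 reflects activation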
In short: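 After 24 h chemical exposure, RNA from transiently transfected HepG2 (chimeric NR-Gal4 TRANS reporters) was reverse-transcribed, PCR-amplified, 6-FAM-labelled, HpaI-cut and sized by capillary electrophoresis. Induction was scored in the positive direction relative to DMSO.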

[5] = tested on: turtle Thyroid Hormone Receptor, alpha (TRa), gene 101949057; assay: ATG_trTRa_XSP2: Attagene TRANS-FACTORIAL Multi-Species (XSP1) HepG2 Assay for turtle Thyroid Hormone Receptor, alpha (TRa) (AID 2283834);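 further: hits raise reporter mRNA over the DMSO baseline so AC50 marks activators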
In short: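 Turtle TRa-Gal4 chimera activity in transfected human HepG2 cells: reporter transcripts quantified by RT-PCR, 6-FAM labelling and capillary electrophoresis 24 h post-dosing; positive direction versus DMSO, medium containing 3 nM 6-alpha-fluorotestosterone and 1.5 nM norgestrel.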

[6] = molecular target: frog Thyroid hormone Receptor alpha (TRa), thra-a (gene 397942) (UniProt P15204); assay: ATG_frTRa_XSP2: Attagene TRANS-FACTORIAL Multi-Species (XSP2) HepG2 Assay for frog Thyroid hormone Receptor alpha (TRa) (AID 2283839);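 on AC50: AC50 reflects induction of frog TRa-driven reporter mRNA above DMSO baseline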
Sequence of frog Thyroid hormone Receptor alpha (TRa), thra-a (gene 397942) (P15204 whole entry, looked up, the tested form may be a part): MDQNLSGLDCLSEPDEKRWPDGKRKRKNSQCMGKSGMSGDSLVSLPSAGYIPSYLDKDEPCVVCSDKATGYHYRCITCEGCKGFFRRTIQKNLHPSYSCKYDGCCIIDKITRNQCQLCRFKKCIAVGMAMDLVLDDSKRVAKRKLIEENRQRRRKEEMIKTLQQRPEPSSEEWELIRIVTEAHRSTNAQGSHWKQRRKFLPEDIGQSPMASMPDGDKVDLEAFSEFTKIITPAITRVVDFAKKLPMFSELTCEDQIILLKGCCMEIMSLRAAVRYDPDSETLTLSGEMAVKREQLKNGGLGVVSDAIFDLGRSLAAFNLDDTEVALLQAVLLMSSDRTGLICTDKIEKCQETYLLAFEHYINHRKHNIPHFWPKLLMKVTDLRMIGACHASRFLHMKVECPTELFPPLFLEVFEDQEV
In short: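 Reporter transcripts were measured by RT-PCR with capillary electrophoresis after 24 h dosing of HepG2 carrying transiently transfected multi-reporter units, including a chimeric frog TRa-GAL4 construct. Activity was taken as increase over DMSO vehicle.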

[7] = molecular target: zebrafish Thyroid Hormone Receptor beta (TRb), thrb (gene 30607) (UniProt Q9PVE4); assay: ATG_zfTRb_XSP2: Attagene TRANS-FACTORIAL Multi-Species (XSP1) HepG2 Assay for zebrafish Thyroid Hormone Receptor beta (TRb) (AID 2283836)
Sequence of zebrafish Thyroid Hormone Receptor beta (TRb), thrb (gene 30607) (Q9PVE4 whole entry, looked up): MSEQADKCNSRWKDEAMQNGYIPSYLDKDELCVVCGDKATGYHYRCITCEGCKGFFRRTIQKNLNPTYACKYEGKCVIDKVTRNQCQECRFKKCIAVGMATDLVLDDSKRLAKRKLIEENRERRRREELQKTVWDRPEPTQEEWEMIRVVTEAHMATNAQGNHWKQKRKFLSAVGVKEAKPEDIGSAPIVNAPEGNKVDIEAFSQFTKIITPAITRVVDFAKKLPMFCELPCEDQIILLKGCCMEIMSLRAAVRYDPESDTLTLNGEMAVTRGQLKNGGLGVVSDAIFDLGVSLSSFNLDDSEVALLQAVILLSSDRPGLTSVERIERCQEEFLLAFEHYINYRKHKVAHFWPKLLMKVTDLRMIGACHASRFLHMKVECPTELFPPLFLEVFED
In short: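 Transfect HepG2 with multiple reporter transcription units, dose chemical, incubate 24 h. Isolate RNA, reverse-transcribe, amplify and fluorescently label reporter sequences, digest with HpaI, then resolve by capillary electrophoresis. Positive direction fitted against DMSO.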

[8] = ATG_M_61_XSP2: Attagene TRANS-FACTORIAL Multi-Species (XSP2) HepG2 Assay for M61 Transcription Factor (Internal Marker) (AID 2283835; active means hit-call score of the fitted dose curve at least 0.9, where 1 is the maximum; inactive means score below 0.9;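 further: reporter mRNA of an internal background marker read by RT-PCR and capillary electrophoresis; active means a rise in signal above the DMSO baseline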)
In short: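 Signal was mRNA induction detected as fluorescence after RT-PCR and capillary electrophoresis, analysed in the gain direction with DMSO as baseline. HepG2 cells transiently carrying reporter constructs received chemicals for 24 h.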

[9] = molecular target: human Thyroid hormone Receptor alpha (TRa), THRA (gene 7067) (UniProt P10827); assay: ATG_hTRa_XSP2: Attagene TRANS-FACTORIAL Multi-Species (XSP2) HepG2 Assay for human Thyroid hormone Receptor alpha (TRa) (AID 2283838)
Sequence of human Thyroid hormone Receptor alpha (TRa), THRA (gene 7067) (P10827 whole entry, looked up, the tested form may be a part): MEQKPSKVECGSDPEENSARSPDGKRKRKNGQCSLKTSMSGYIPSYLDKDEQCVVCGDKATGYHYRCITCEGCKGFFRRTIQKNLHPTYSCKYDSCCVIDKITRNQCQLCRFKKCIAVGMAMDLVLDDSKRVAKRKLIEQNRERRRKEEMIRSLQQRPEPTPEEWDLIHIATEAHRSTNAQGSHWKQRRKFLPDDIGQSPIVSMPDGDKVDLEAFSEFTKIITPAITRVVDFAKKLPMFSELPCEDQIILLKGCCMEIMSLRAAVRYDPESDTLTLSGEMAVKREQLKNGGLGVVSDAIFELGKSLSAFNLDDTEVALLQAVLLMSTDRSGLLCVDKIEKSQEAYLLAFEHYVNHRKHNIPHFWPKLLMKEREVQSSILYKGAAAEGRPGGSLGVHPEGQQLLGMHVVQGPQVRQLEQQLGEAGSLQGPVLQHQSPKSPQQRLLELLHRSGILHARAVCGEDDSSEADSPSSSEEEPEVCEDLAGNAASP
In short: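 Reporter transcripts were read by RT-PCR with fluorescent primer extension, HpaI digestion and capillary electrophoresis. These came from HepG2 cells carrying multiplexed TRa-Gal4 TRANS constructs, harvested 24 hours after dosing. The medium also held 6-alpha-fluorotestosterone (3 nM) and norgestrel (1.5 nM), and increases were fitted against DMSO.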

[10] = ATG_XTT_Cytotoxicity_XSP2: Cytotoxicity Assessment in the Attagene TRANS-FACTORIAL Multi-Species (XSP2) HepG2 Assay (AID 2283837)
In short: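 XTT-based cell number read-out in human HepG2 liver cells carrying transfected reporter units, measured 24 h after chemical dosing. Activity is signal loss versus DMSO baseline.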

Structure (SMILES): O=S(=O)(O)C(F)(F)C(F)(F)C(F)(F)C(F)(F)C(F)(F)C(F)(F)F
- AC50 [1]: 23.3 µM (active) and 7.48 µM (active) and 2.33 µM (active)
- outcome [2]: inactive

Structure (SMILES): CCNc1nc(NC(C)C)nc(SC)n1
- outcome [1]: inactive
- outcome [2]: inactive

Structure (SMILES): O=C(O)C(F)(F)C(F)(F)C(F)(F)C(F)(F)C(F)(F)F
- outcome [1]: inactive

Structure (SMILES): Cc1cccc(C)c1N
- outcome [1]: inactive
- outcome [2]: inactive

Structure (SMILES): Oc1ccc(C(c2ccc(O)cc2)(C(F)(F)F)C(F)(F)F)cc1
- outcome [3]: inactive
- outcome [4]: inactive
- outcome [5]: inactive
- outcome [6]: inactive
- outcome [1]: inactive
- outcome [2]: inactive

Structure (SMILES): ClC(Cl)=C(c1ccc(Cl)cc1)c1ccc(Cl)cc1
- outcome [5]: inactive
- outcome [7]: inactive
- outcome [6]: inactive
- outcome [2]: inactive

Structure (SMILES): Clc1ccc(C(c2ccccc2Cl)C(Cl)(Cl)Cl)cc1 (stereo not drawn)
- outcome [8]: inactive
- outcome [9]: inactive
- outcome [6]: inactive

Structure (SMILES): C[C@]12CCC(=O)C=C1CC[C@@H]1[C@@H]2CC[C@@]2(C)[C@H]1CC[C@]2(C)O
- outcome [5]: inactive
- outcome [8]: inactive
- outcome [9]: inactive

Structure (SMILES): c1ccc(-c2ccccc2)cc1
- outcome [2]: inactive

Structure (SMILES): CC(C)(c1ccccc1)c1ccc(O)cc1
- outcome [5]: inactive
- outcome [8]: inactive
- outcome [7]: inactive
- outcome [9]: inactive
- outcome [6]: inactive
- outcome [1]: inactive
- outcome [2]: inactive

Structure (SMILES): Cc1cc(-c2ccc(N)c(C)c2)ccc1N
- outcome [3]: inactive
- AC50 [4]: 10.8 µM (active)
- outcome [4]: inactive
- outcome [5]: inactive
- outcome [7]: inactive
- outcome [10]: inactive
- outcome [9]: inactive
- outcome [6]: inactive

Structure (SMILES): CCOP(=S)(OCC)SCSC(C)(C)C
- outcome [2]: inactive

Structure (SMILES): Oc1c(Cl)c(Cl)c(Cl)c(Cl)c1Cl
- outcome [2]: inactive

Structure (SMILES): O=C(O)C(F)(F)C(F)(F)C(F)(F)C(F)(F)C(F)(F)C(F)(F)C(F)(F)C(F)(F)C(F)(F)F
- AC50 [1]: 12.8 µM (active)
- outcome [1]: inactive
- outcome [2]: inactive

Structure (SMILES): ClC1=C(Cl)[C@]2(Cl)[C@@H]3[C@@H](Cl)[C@H]4O[C@H]4[C@@H]3C1(Cl)C2(Cl)Cl
- outcome [1]: inactive
- outcome [2]: inactive

Structure (SMILES): O=C(O)C(F)(F)C(F)(F)C(F)(F)C(F)(F)C(F)(F)C(F)(F)C(F)(F)C(F)(F)F
- AC50 [1]: 12 µM (active)
- outcome [2]: inactive

Structure (SMILES): CC(C)(O)C(=O)Nc1ccc([N+](=O)[O-])c(C(F)(F)F)c1
- outcome [3]: inactive
- outcome [5]: inactive
- outcome [8]: inactive
- outcome [7]: inactive
- outcome [9]: inactive
- AC50 [6]: 9.93 µM (active)
- outcome [2]: inactive

Structure (SMILES): CCCCCCCCCC[N+](C)(C)CCCCCCCCCC
- outcome [1]: inactive
- outcome [2]: inactive

Structure (SMILES): O=S(=O)(O)C(F)(F)C(F)(F)C(F)(F)C(F)(F)F
- outcome [1]: inactive
- outcome [2]: inactive

Structure (SMILES): C[C@]12CCC(=O)C=C1CC[C@@H]1[C@@H]2CC[C@]2(C)C(=O)CC[C@@H]12
- outcome [5]: inactive
- outcome [8]: inactive
- outcome [7]: inactive
- outcome [9]: inactive
- outcome [6]: inactive

Structure (SMILES): CCC(C)c1cc([N+](=O)[O-])cc([N+](=O)[O-])c1O (stereo not drawn)
- outcome [1]: inactive
- outcome [2]: inactive

Structure (SMILES): NS(=O)(=O)C(F)(F)C(F)(F)C(F)(F)C(F)(F)C(F)(F)C(F)(F)C(F)(F)C(F)(F)F
- outcome [1]: inactive
- outcome [2]: inactive

From PubChem BioAssay (EPA / NIEHS)
